Rows were chosen to be rich in hits. Some 3.4% of all compounds tested hit in one or more screens of this group.
TEAD-YAP inh: TEAD-YAP interaction inhibition; inhibition, % at 9.12 µM; AID 1259422; hit rate 1.4% among 640,000; HEK-TIYL cells, TEAD-Gal4/YAP UAS-luciferase luminescence; in the data active = inhibition above about 32%
MITF inh: human MITF inhibition, primary screen; AID 1259374; hit rate 0.91% among 650,000; AlphaScreen MITF homodimerization, bead proximity signal; O75030; inhibition, % at 2.6 µM; in the data active = inhibition above about 50%
GPR151 activ: activates the human receptor GPR151; PathHunter beta-arrestin GPR151 cells, luminescence; activation, % at 11.2 µM; hit rate 1% among 650,000; AID 1508602; in the data active = activation above about 4.9%
FBW7 activator: human FBW7 E3 ligase activation, primary screen. Q969H0. AlphaScreen FBW7–phospho-cyclin E peptide binding, activator screen. normalized activity (activation), % at 26.1 µM. hit rate 0.13% among 650,000. AID 1259310; in the data active = normalized activity above about 1.9%;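 note: purified mutant Fbw7 with reduced substrate affinity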
Target sequence (Q969H0 whole entry, looked up): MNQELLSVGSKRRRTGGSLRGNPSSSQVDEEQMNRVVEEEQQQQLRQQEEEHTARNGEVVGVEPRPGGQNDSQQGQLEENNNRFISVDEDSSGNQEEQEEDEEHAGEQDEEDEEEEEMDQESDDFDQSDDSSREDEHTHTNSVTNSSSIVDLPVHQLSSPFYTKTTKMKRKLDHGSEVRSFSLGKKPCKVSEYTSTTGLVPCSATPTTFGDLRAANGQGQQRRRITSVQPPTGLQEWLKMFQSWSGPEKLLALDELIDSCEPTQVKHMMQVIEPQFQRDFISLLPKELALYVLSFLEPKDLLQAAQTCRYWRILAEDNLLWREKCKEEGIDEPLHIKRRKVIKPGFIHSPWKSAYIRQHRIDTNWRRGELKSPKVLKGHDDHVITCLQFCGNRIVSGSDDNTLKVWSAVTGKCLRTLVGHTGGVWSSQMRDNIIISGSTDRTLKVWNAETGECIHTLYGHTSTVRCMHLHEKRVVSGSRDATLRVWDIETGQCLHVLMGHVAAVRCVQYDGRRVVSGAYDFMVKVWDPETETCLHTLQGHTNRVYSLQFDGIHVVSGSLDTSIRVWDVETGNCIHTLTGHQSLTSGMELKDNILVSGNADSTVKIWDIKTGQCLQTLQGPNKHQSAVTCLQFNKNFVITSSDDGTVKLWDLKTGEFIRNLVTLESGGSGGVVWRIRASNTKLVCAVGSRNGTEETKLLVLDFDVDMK
Of the large screens only hits and unclear results are named; the others gave an inactive call; ! = a repeat was not active.

COc1ccccc1C(NC(=O)C1CCN(S(C)(=O)=O)CC1)c1ccccn1 (configuration not stated)	none
Cc1ccc(C2=C/C(=C/c3ccc(Cl)cc3)C(=O)O2)cc1	none
O=C(c1cc2n(n1)C(C(F)(F)F)CC(c1ccc(Cl)cc1)N2)N1CCN(c2cccc(Cl)c2)CC1 (configuration not stated)	none
CC(=O)Nc1cccc(-c2nc(-c3ccccc3)nc3ccccc23)c1	FBW7 activator 1.9
O=C(Nc1ccc(S(=O)(=O)C(F)F)cc1)c1cc(F)c(F)c(F)c1F	TEAD-YAP inh 37
COc1ccc2cc(CN(Cc3ccco3)C(=O)Nc3ccccc3OC)c(=O)[nH]c2c1	TEAD-YAP inh 53.6
N#CC1=C2SCC(O)(c3ccccc3)N2C(=O)CC1c1cccs1 (configuration not stated)	TEAD-YAP inh 42.2
O=C(Nc1c(Cl)cccc1Cl)N[C@H]1C[C@H]2C(=O)N[C@H](CO)C(=O)N2C1	none
CCOc1ccc2nc(SCCC(=O)Nc3ccccc3)sc2c1	TEAD-YAP inh 36
COCCSc1nsc(NC(=O)Nc2cccc(C(C)=O)c2)n1	TEAD-YAP inh 32.8
COc1cccc(C(=O)N2CC(C)OC(C)C2)c1OC (configuration not stated)	none
COc1ccccc1C(=O)NNC(=O)c1ccccn1	TEAD-YAP inh 41
CSc1cccc(NS(=O)(=O)c2ccc3ccccc3c2)c1	none
COc1ccc(C2Oc3ccccc3C3=C2C(c2cccs2)n2ncnc2N3)cc1OC (configuration not stated)	TEAD-YAP inh 52
Cc1cccc(-n2ncc3c(Nc4ccc(C)cc4C)ncnc32)c1	none
C[C@@H](O)[C@@H]1NC(=O)[C@@H]2C[C@H](NC(=O)Nc3cccc4ccccc34)CN2C1=O	none
CC1CN(CC(=O)N[C@@H](Cc2ccccc2)C(N)=O)Cc2ccccc2O1 (some centres not stated)	none
CCCCC1(CCCC)C(=N)N(C)C(=O)NC1=O	none
c1ccc(CN2CCC(Nc3ncnc4ccccc34)CC2)cc1	TEAD-YAP inh 33
O=C(Cc1c(F)cccc1Cl)N1CCC(c2ccncc2)CC1	TEAD-YAP inh 41.9
Cc1cccc(S(=O)(=O)NC(C)c2ccccc2)c1 (configuration not stated)	none
Nc1nc(Nc2ccncn2)nc2c1ncn2-c1ccsc1	TEAD-YAP inh 38, FBW7 activator 16
Cc1ccc(C)c2[nH]c(=O)c(CCNS(=O)(=O)c3ccc([N+](=O)[O-])cc3)cc12	none
CCOc1ccc(/C=C/C(=O)Nc2ccccc2)cc1	TEAD-YAP inh 51
Cc1ccnc(NC(c2ccncc2)c2ccc3ccc(C)nc3c2O)c1 (configuration not stated)	TEAD-YAP inh 39
CCOC(=O)c1[nH]c2c(c1C)C(=O)CC(c1cccs1)C2 (configuration not stated)	TEAD-YAP inh 52
O=C1CCCC2=C1C(c1ccc(Br)cc1)Nc1ccc(C(=O)c3ccccc3)cc1N2 (configuration not stated)	TEAD-YAP inh 51
O=C(CSc1ncccc1C(=O)O)c1ccc2c(c1)OCCO2	TEAD-YAP inh 34
O=C(CN1CCN(c2ccc(Cl)cc2)CC1)Nc1ccccc1Cl	none
O=C(O)Cc1ccc(Nc2nccc(-c3ccccc3)n2)cc1	TEAD-YAP inh 53
COc1ccccc1NC(=O)NCCCNc1nc2cc3c(cc2cc1C#N)OCO3	TEAD-YAP inh 65
CN(C)c1ccc(C2N(C)c3ccccc3N2C)cc1	TEAD-YAP inh 47
COc1cccc(C(=O)c2oc3ccc(NC(=O)c4cc(OC)c(OC)c(OC)c4)cc3c2C)c1	none
CCN1CCN(C(=O)c2sc3ncnc(N(CC)CC)c3c2C)CC1	none
O=C(O)c1c[nH]c2ccc(S(=O)(=O)N3CCc4ccccc4C3)cc2c1=O	none
CC(C)n1cnc2c(Nc3ccccc3)nc(NC3CCC(O)CC3)nc21 (configuration not stated)	TEAD-YAP inh 68
COc1ccc(CN2C[C@@H]3C[C@@H](c4cccc5nonc45)N4CCC[C@@]34C2=O)cc1	none
Cc1sc2ncn(CC(=O)NCC(=O)N3CCN(Cc4ccccc4)CC3)c(=O)c2c1C	none
Cc1[nH]c2ccccc2c1C(c1ccncc1)N1CCC(C)CC1 (configuration not stated)	none
Cc1cc(N2CCOCC2)nc2ccc(NC(=O)c3ccncc3)cc12	TEAD-YAP inh 49
CCN(CC(=O)Nc1ccccc1C(F)(F)F)CC(=O)Nc1cccc2ccccc12	none
Cc1ccc(C2CC(C(F)(F)F)n3ncc(C(=O)NC(C)(C)C)c3N2)cc1 (configuration not stated)	none
c1ccc(Nc2nc(NCC3CCCO3)c3ccccc3n2)cc1 (configuration not stated)	TEAD-YAP inh 46
CN=c1scc(-c2ccccc2Br)n1/N=C/c1ccc[nH]1	TEAD-YAP inh 88
CC(=O)Nc1ccc(Nc2nc(Nc3nc4ccccc4n3C)nc3nc[nH]c23)cc1	none
Cc1nc2ncnn2c(NCc2ccc(F)cc2)c1C	TEAD-YAP inh 45
COc1ccc(N2C(=O)NC(=O)/C(=C\c3ccoc3)C2=O)cc1	none
Cc1cnc(Nc2ccncc2)nc1NCc1cccc(C(F)(F)F)c1	TEAD-YAP inh 45
CCOc1cccc(C(=O)Nc2cccc(NC(=O)CC)c2)c1	none
COc1ccc(CCNc2nc(C)nc3sc(C)c(C)c23)cc1OC	TEAD-YAP inh 37
O=C(Nc1ccc2[nH]ncc2c1)c1ccc(O[C@H]2CCNC2)nc1	none
COc1cccc(-c2nc3ccccc3c(=O)n2NC(=O)Cc2ccc(Cl)cc2)c1	none
Cc1ccc(CS(=O)Cc2ccc(C(=O)NCc3ccco3)o2)cc1 (configuration not stated)	none
COc1ccc(CN2CCN(Cc3cc(OC)c4c(c3)OCO4)CC2)cc1OC	none
Nc1cc(-c2ccccc2)nc2ccccc12	none
COc1ccc2c(c1)-c1c(ssc1=S)C(C)(C)N2C(=O)CSc1nnc(C)s1	TEAD-YAP inh 33.8
CN(C)CCNc1ccn2ncc(-c3ccc4c(c3)OCO4)c2n1	FBW7 activator 2.0
Cc1sc2nc(C(C)C)n3c(=S)[nH]nc3c2c1C	TEAD-YAP inh 55
COc1cccc(/C=N/NC(=O)c2ccncc2)c1O	MITF inh 61
CCOC(=O)C1=C(C)NC2=C(C(=O)CC(c3ccc(Cl)cc3)C2)C1c1ccc(OCC)cc1 (configuration not stated)	none
Cc1ccc(CNS(=O)(=O)c2ccc3[nH]c(=O)ccc3c2)cc1	none
CNC(=O)CCc1nc(-c2ccc(Cl)cc2)no1	none
CC(=NCc1ccco1)c1c(C)[nH]n(-c2nc3ccccc3s2)c1=O	TEAD-YAP inh 41!
CCC(C)c1ccc(OCCCNCCO)cc1 (configuration not stated)	TEAD-YAP inh 40
COc1cc(CCN2C(=O)N[C@@H](c3cccc(C(F)(F)F)c3)C(C(C)=O)=C2C)cc(OC)c1OC	none (no result: TEAD-YAP inh)
COc1ccc(CNC(=O)C2Cc3ccccc3CN2S(=O)(=O)c2cccs2)cc1 (configuration not stated)	none
CN1C=CC(=C2C(=O)c3ccccc3C2=O)C=C1	none
CC(C)Cc1nnc(NC(=O)CC(C)(C)C)s1	FBW7 activator 2.1
C=CCc1cc(C)ccc1OCCN1CCCC1	none
COc1ccccc1CN1CCC(C(=O)N2CCCC2)CC1	none
CC(C)NC(=O)c1nn2c(C(F)(F)F)cc(-c3ccc(Br)cc3)nc2c1Br	none

High-throughput results deposited in PubChem by The Scripps Research Institute Molecular Screening Center.
